The text below walks through data of the OligoGym collection.
Also: reference of the scale not given here.

In the test the target is EFNB2. Put plainly: pooled miR-30 sensor sort-seq; sequence = guide strand. The note with it: shRNA.
As to TTGCTCTATGTACACAATCTGG, the sensor-assay potency score (higher = more potent) was -1.18. The value for TTTTCTTCCTGCACATCGCTAT was 0.000564. Take TTAGACTTTATAAAAAACCAAC: the sensor-assay potency score (higher = more potent) was -1.36.

In the case of TTGTCGAACTTCTTCCATTTGT, the sensor-assay potency score (higher = more potent) is -0.423. As for TTTATCAACCATATAAACTTTA, the figure is -0.264. The sequence TAGAGGATCATAATTTCTGTGA registered a sensor-assay potency score (higher = more potent) of -0.365. Take TTGGAAATCGCAGTTCTGCATA: the sensor-assay potency score (higher = more potent) is -1.17.

TTGCACACCTTAACTAGCCCGA: the sensor-assay potency score (higher = more potent) was -0.379.

ATAGGCTCTAAAACTATCGATT had a sensor-assay potency score (higher = more potent) of -0.56. As for TAATAGTGCATCTGTCTGCTTG, the figure is 0.293; as for TTGATCCAGCAGAACTTGCATC, -0.768; as for TTGTTGTCGAACTTCTTCCATT, -1.15.

TATCTGTGGGTATAGTACCAGT: the sensor-assay potency score (higher = more potent) is -1.11. TTTATACAAAACATCTTGCTTA yielded a sensor-assay potency score (higher = more potent) of 0.624. Consider TATAATGTAATAATCTTTGTTC, for which the sensor-assay potency score (higher = more potent) was determined as 0.426. The value for TATAATATTCATACTGGCCAAC was -1.28. The value for TTAATAGTGCATCTGTCTGCTT was -0.0531; that for AATTCTTGAAACTTGATGGTGA was 0.644. In turn, TTCTGCACAGTCTTCCAGCTTC gave a sensor-assay potency score (higher = more potent) of -0.41. The sequence TTAGCATAGAACCAAAACGTAG showed a sensor-assay potency score (higher = more potent) of -1.59. TAAAAAACCAACATTGCTCTAT yielded a sensor-assay potency score (higher = more potent) of 0.0453.
